In PubChem BioAssay (NCATS):
Results filed as inconclusive are left out. Active and inactive are the calls of the source. Calls follow the shape of the dose curve; as a rule, active = well fitted curve in the direction sought with a large enough effect; inconclusive = small, poorly fitted or top-dose-only effect, or another doubt; inactive = no such curve, though single readings can be large; an effect the other way counts as inactive or inconclusive.

How the values were obtained:
MCC-13 = assay: qHTS assay to identify novel small-molecules to repurpose for Merkel cell carcinoma treatment (AID 1296009); conditions: MCC and control cell lines, CellTiter-Glo viability, 72 h; series mostly up to 46 µM; also: nearly all actives have a fitted effect of over 60% in size
Summary of the method: (§1)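 Viability readout: ATP luminescence (CellTiter-Glo) after 72 hr drug exposure at 37 degree celsius. Dose-response format was 8 points for NPC and 11 points for MIPE; data normalized to in-plate controls.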

MKL-1 = assay: as above; conditions: MCC and control cell lines, CellTiter-Glo viability, 72 h; series mostly up to 46 µM
Summary of the method: as §1

MKL-2 = assay: as above; conditions: MCC and control cell lines, CellTiter-Glo viability, 72 h; series mostly up to 46 µM
Summary of the method: as §1

C33A = assay: Primary qHTS to identify gynecologic anti-cancer compounds using libraries of approved drugs and bioactive compounds (AID 1345084); conditions: Gynecologic cancer cell panel viability, ATPlite luminescence, 48 h; series mostly up to 57.5 µM; also: nearly all actives have a fitted effect of over 55% in size
Summary of the method: (§2)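 Cytotoxicity screen measuring ATP content by luciferase luminescence. Each compound is applied at five concentrations for 48 h at 37 C with 5% CO2.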

CAOV3 = assay: as above; conditions: Gynecologic cancer cell panel viability, ATPlite luminescence, 48 h; series mostly up to 57.5 µM
Summary of the method: as §2

CASKI = assay: as above; conditions: Gynecologic cancer cell panel viability, ATPlite luminescence, 48 h; series mostly up to 57.5 µM
Summary of the method: as §2

Es-2 = assay: as above; conditions: Gynecologic cancer cell panel viability, ATPlite luminescence, 48 h; series mostly up to 57.5 µM
Summary of the method: as §2

HeLa = assay: as above; conditions: Gynecologic cancer cell panel viability, ATPlite luminescence, 48 h; series mostly up to 57.5 µM
Summary of the method: as §2

Hek293T = assay: as above; conditions: Gynecologic cancer cell panel viability, ATPlite luminescence, 48 h, control line for the selectivity index; series mostly up to 57.5 µM
Summary of the method: as §2

JEG-3 = assay: as above; conditions: Gynecologic cancer cell panel viability, ATPlite luminescence, 48 h; series mostly up to 57.5 µM
Summary of the method: as §2

OV90 = assay: as above; conditions: Gynecologic cancer cell panel viability, ATPlite luminescence, 48 h; series mostly up to 57.5 µM
Summary of the method: as §2

SKOV3 = assay: as above; conditions: Gynecologic cancer cell panel viability, ATPlite luminescence, 48 h; series mostly up to 57.5 µM
Summary of the method: as §2

Tov-21-G = assay: as above; conditions: Gynecologic cancer cell panel viability, ATPlite luminescence, 48 h; series mostly up to 57.5 µM
Summary of the method: as §2

Tov112D = assay: as above; conditions: Gynecologic cancer cell panel viability, ATPlite luminescence, 48 h; series mostly up to 57.5 µM
Summary of the method: as §2

MCC-26 = assay: qHTS assay to identify novel small-molecules to repurpose for Merkel cell carcinoma treatment (AID 1296009); conditions: MCC and control cell lines, CellTiter-Glo viability, 72 h; series mostly up to 46 µM; also: nearly all actives have a fitted effect of over 60% in size
Summary of the method: as §1

UISO = assay: as above; conditions: MCC and control cell lines, CellTiter-Glo viability, 72 h; series mostly up to 46 µM
Summary of the method: as §1

WaGa = assay: as above; conditions: MCC and control cell lines, CellTiter-Glo viability, 72 h; series mostly up to 46 µM
Summary of the method: as §1

PA-1 = assay: Primary qHTS to identify gynecologic anti-cancer compounds using libraries of approved drugs and bioactive compounds (AID 1345084); conditions: Gynecologic cancer cell panel viability, ATPlite luminescence, 48 h; series mostly up to 57.5 µM; also: nearly all actives have a fitted effect of over 55% in size
Summary of the method: as §2

[1] = Drug repurposing screens with cells derived from glioblastoma tumor samples (AID 1345199); conditions: GBM patient neurospheres viability, ATP luminescence, 48 h; also: nearly all actives have a fitted effect of over 40% in size
Summary of the method: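 Primary testing used CD133+ neurospheres from four GBM patients, seven concentrations, 48 h exposure and ATP-based viability; confirmation added three slower-growing patient lines.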

NIH3T3 = assay: qHTS assay to identify novel small-molecules to repurpose for Merkel cell carcinoma treatment (AID 1296009); conditions: MCC and control cell lines, CellTiter-Glo viability, 72 h; series mostly up to 44.8 µM; also: nearly all actives have a fitted effect of over 60% in size
Summary of the method: as §1

[2] = at 45.9 µM (top of the series), tumour line B
[3] = at 45.9 µM (top of the series), tumour line D
[4] = at 46.1 µM (top of the series), tumour line C
% is scaled to controls: 0 for no effect and ±100 for the full control effect; potency is read from the fitted curve at half-maximal effect.

Cc1cnc(CNC(=O)c2c(=O)c3ccc(N4CCCN(C)CC4)nc3n3c2sc2ccccc23)cn1
inactive: Potency (MCC-13) | Potency (MKL-1) | Potency (MKL-2) | activity change, negative = cytotoxicity (C33A) -22% [at 11.6 µM] | activity change, negative = cytotoxicity (CAOV3) -1.16% [at 11.6 µM] | activity change, negative = cytotoxicity (CASKI) -0.786% [at 11.6 µM] | activity change, negative = cytotoxicity (Es-2) -19% [at 11.6 µM] | activity change, negative = cytotoxicity (HeLa) -13.6% [at 11.6 µM] | activity change, negative = cytotoxicity (Hek293T) -21% [at 11.6 µM] | activity change, negative = cytotoxicity (JEG-3) -3.1% [at 11.6 µM] | activity change, negative = cytotoxicity (OV90) 10.5% [at 11.6 µM] | activity change, negative = cytotoxicity (SKOV3) -5.43% [at 11.6 µM] | activity change, negative = cytotoxicity (Tov-21-G) -27.4% [at 11.6 µM] | activity change, negative = cytotoxicity (Tov112D) -20.9% [at 11.6 µM]

C[C@H]1[C@H](O)O[C@@H]2O[C@@]3(C)CC[C@@H]4[C@H](C)CC[C@@H]1[C@@]24OO3
active: Potency (MKL-1) 16.6 µM | Potency (MKL-2) 10.5 µM | Potency (UISO) 2.96 µM | Potency (WaGa) 9.35 µM
inactive: Potency (MCC-26)

CC1(C)C(N(O)C(=O)Nc2ccc(Cl)cc2)N(c2ccc(Cl)cc2)C(=O)N1CC(=O)NN=CC=Cc1ccc([N+](=O)[O-])o1 (stereo not drawn)
inactive: Potency (MCC-13) | Potency (UISO)
active: Potency (MKL-2) 23.5 µM

FC(F)(F)c1ccc(C=Cc2nc(COc3ccc(CCCCn4ccnn4)cc3)co2)cc1
active: Potency (MCC-13) 10.5 µM | Potency (MKL-1) 0.0235 µM | Potency (UISO) 0.0264 µM | Potency (WaGa) 0.0047 µM

CC1(COc2ccc3c(c2)ncn3-c2ccc3cccc(N4CCC(N)CC4)c3n2)COC1
active: Potency (MCC-13) 18.7 µM | Potency (MKL-2) 18.7 µM | Potency (Es-2) 28.2 µM | Potency (HeLa) 20 µM | Potency (Hek293T) 20 µM | Potency (PA-1) 8.91 µM

CC[C@H](CC#N)OC(=O)N[C@@H](C)c1cccc(NC(=O)Nc2ccc(-c3cnco3)c(OC)c2)c1
inactive: Potency (CAOV3) | Potency (JEG-3)
active: Potency (MCC-13) 4.18 µM | Potency (Es-2) 1.78 µM | Potency (Hek293T) 1.78 µM | Potency (PA-1) 0.355 µM | Potency (SKOV3) 6.31 µM | Potency (Tov-21-G) 1.26 µM

COc1cc2c(cc1OC)CC(=O)N(CCCN(C)C[C@H]1Cc3cc(OC)c(OC)cc31)CC2
active: Potency ([1]; tumour line A) 11.2 µM
inactive: Potency (MCC-13) | Potency (MKL-1) | Potency (MKL-2) | Potency (UISO) | Potency (WaGa) | activity, negative = cell killing [1, 2] -14.4% | activity, negative = cell killing [1, 3] -19.2% | activity, negative = cell killing [1, 4] -34%

O=C(Nc1cccc(Cl)c1)Nc1ncc(CCNc2ncnc3ccsc23)s1
inactive: Potency (MCC-26) | Potency (MKL-2) | Potency (UISO)
active: Potency (MKL-1) 0.296 µM

CCC[C@H](Nc1nc(-c2ccc(NC(=O)NCC)c(OC)c2)ncc1C)c1cccnc1
active: Potency (MCC-13) 0.0469 µM | Potency (MKL-2) 0.0187 µM

O[C@@H](COc1cccc2ncccc12)CN1CCN(C2c3ccccc3[C@@H]3[C@H](c4ccccc42)C3(F)F)CC1 (stereo partly drawn)
inactive: Potency (MCC-13) | Potency (NIH3T3) | Potency (C33A) | Potency (CAOV3) | Potency (CASKI) | Potency (Es-2) | Potency (HeLa) | Potency (Hek293T) | Potency (JEG-3) | Potency (OV90) | Potency (PA-1) | Potency (SKOV3) | Potency (Tov-21-G) | Potency (Tov112D)

C=CCc1cccc(C=NNC(=O)CN2CCN(Cc3ccccc3)CC2)c1O
inactive: Potency (MCC-26)
active: Potency (MKL-1) 9.35 µM | Potency (MKL-2) 16.6 µM | Potency (WaGa) 16.6 µM

CCNC(=O)c1noc(-c2cc(C(C)C)c(O)cc2O)c1-c1ccc(CN2CCOCC2)cc1
active: Potency (MCC-13) 0.209 µM | Potency (UISO) 0.166 µM | Potency (OV90) 3.98 µM | Potency (PA-1) 0.251 µM
inactive: Potency (MKL-2) | Potency (JEG-3)

CC(=O)Nc1cccc(-n2c(=O)n(C3CC3)c(=O)c3c(Nc4ccc(I)cc4F)n(C)c(=O)c(C)c32)c1
inactive: Potency (MCC-26) | Potency (MKL-1) | Potency (MKL-2) | Potency (UISO) | Potency (WaGa) | Potency (C33A) | Potency (CASKI) | Potency (HeLa) | Potency (Hek293T) | Potency (JEG-3) | Potency (PA-1) | Potency (SKOV3) | Potency (Tov-21-G) | Potency (Tov112D)

Cc1[nH]c(C=C2C(=O)Nc3ccc(S(=O)(=O)N(C)c4cccc(Cl)c4)cc32)c(C)c1C(=O)N1CCN(C)CC1
active: Potency (MKL-2) 20.9 µM | Potency (WaGa) 20.9 µM

C=CC(=O)Nc1cccc(Sc2nc(Nc3ccc(N4CCN(C)CC4)cc3)ncc2Cl)c1
inactive: Potency (Es-2) | Potency (JEG-3) | Potency (OV90)
active: Potency (Tov-21-G) 12.6 µM

CCCCC(F)(F)[C@@]1(O)CC[C@H]2[C@H](CC(=O)[C@@H]2CCCCCCC(=O)O)O1
inactive: Potency (C33A) | Potency (CASKI) | Potency (Es-2) | Potency (HeLa) | Potency (Hek293T) | Potency (JEG-3) | Potency (OV90) | Potency (PA-1) | Potency (SKOV3) | Potency (Tov-21-G) | Potency (Tov112D) | activity, negative = cell killing [1, 2] -4.88% | activity, negative = cell killing [1, 3] -10.8% | activity, negative = cell killing [1, 4] 12%
